An excerpt weighted towards active compounds, which were near 1.6% of everything screened.
KCNQ2 enhance = KCNQ2 (rat) channel potentiation | O88943 | CHO-K1 KCNQ2, FluxOR thallium flux fluorescence; active compounds read high | B-score at 10 µM | actives 0.54% (n = 310,000) | AID 2239;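 active means fluorescence ratio B-score at least 3 SD of library B-scores, with initial fluorescence B-score within 3 of them, cut at about 5.3 in these data; same plate scores as AID 2156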;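 further: B-score of peak minus minimum over baseline fluorescence ratio after K+ and Tl+ stimulus; positive B-score means potentiation of KCNQ2 with more thallium influx and brighter signal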
Target sequence (O88943 whole entry, looked up): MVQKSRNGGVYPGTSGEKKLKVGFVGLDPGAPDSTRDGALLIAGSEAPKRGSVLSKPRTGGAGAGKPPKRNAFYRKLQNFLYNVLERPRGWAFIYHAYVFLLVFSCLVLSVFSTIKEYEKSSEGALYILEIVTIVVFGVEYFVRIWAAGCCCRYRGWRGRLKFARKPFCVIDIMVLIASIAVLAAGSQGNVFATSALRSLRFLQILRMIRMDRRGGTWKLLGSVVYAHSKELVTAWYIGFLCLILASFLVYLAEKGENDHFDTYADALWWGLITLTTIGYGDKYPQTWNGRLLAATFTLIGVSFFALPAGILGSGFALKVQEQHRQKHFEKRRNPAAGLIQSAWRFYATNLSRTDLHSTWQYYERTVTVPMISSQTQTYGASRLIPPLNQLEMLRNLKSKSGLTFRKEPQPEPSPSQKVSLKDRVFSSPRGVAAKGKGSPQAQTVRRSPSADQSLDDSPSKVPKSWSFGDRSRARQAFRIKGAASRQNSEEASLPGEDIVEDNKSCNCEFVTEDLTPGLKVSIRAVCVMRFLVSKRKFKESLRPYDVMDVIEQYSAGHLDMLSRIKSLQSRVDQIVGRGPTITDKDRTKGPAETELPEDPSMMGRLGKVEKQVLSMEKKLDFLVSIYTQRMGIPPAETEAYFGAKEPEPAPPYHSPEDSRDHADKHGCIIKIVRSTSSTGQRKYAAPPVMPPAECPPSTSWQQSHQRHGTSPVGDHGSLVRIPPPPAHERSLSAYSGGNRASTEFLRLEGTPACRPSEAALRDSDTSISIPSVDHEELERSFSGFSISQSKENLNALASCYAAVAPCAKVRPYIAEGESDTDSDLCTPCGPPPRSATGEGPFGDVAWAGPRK
KCNQ2 inh = blocks the rat KCNQ2 potassium channel | O88943 | CHO-K1 KCNQ2, FluxOR thallium flux, 20 min; active compounds read low | B-score at 10 µM | actives 1.1% (n = 310,000) | AID 2156;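 active means fluorescence ratio B-score at most minus 3 library SDs, with starting brightness B-score within 2 library SDs, cut at about -5.5 in these data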
* hit, by the source's call; i = inactive; . = not tested or not shown.

SMILES	KCNQ2 enhance	KCNQ2 inh
CC(=O)Nc1c(-c2ccccc2)nc2ccc(Cl)cn12	.	i
CCCCCN(C(=O)CCC(=O)OCC(=O)N1C(C)CCCC1C)c1c(N)n(CCCC)c(=O)[nH]c1=O (stereo not drawn)	0.22	i
COc1ccccc1C1c2[nH]c3ccccc3c2CCN1Cc1ccc(NC(C)=O)s1 (stereo not drawn)	.	i
COC(=O)Cc1ccc(N(Cc2ccccc2F)S(=O)(=O)c2ccc(C)cc2)cc1	-6.62	-6.62*
Cc1nc(=S)n(-c2ccccc2)[nH]1	.	i
C/C(=N\OCC(=O)OCC(=O)NC(=O)c1ccccc1)c1ccc2c(c1)OCO2	1.17	i
COc1ccc(C2CC(c3ccccc3)n3nc(NC(=O)c4cccs4)nc3N2)cc1 (stereo not drawn)	-5.61	-5.61*
COc1ccc(CCNC(=O)Cc2ccc(OCc3ccccc3)c(OC)c2[N+](=O)[O-])cc1OCc1ccccc1	-7.67	-7.67*
CC(C)(C)c1ccc(C(=O)CC(=O)c2cc(Cl)ccc2O)cc1	1.63	i
Cc1cccc(CN2CCN(C(c3ccccc3)c3ccc(Cl)cc3)CC2)c1 (stereo not drawn)	-5.94	-5.94*
CCOC(=O)/C(C(=O)Nc1ccc(Br)cc1)=C1/NC(C)(C)Cc2ccccc21	.	i
COc1ccc(CN(CCC(c2ccc(F)cc2)C2CCOC(C)(C)C2)C(=O)c2ccco2)cc1 (stereo not drawn)	-5.78	-5.78*
CCOc1ccccc1NC(=O)Cn1c(=O)n(-c2ccc(OC)cc2OC)c(=O)c2c(C)c(C(=O)N(CC)CC)sc21	.	i
COc1cc(NC(=O)C(=O)NNC(=O)C2CCCCC2)c(OC)cc1Cl	9.75*	i
Cc1c(NC(=S)NC(=O)C2CCCCC2)c(=O)n(-c2ccccc2)n1C	.	i
O=C(CN1CCN(c2ccccn2)CC1)Nc1ccc(F)cc1F	.	i
O=C(c1ccco1)N1CCN(C(=O)C2CC(=O)N(c3ccccc3)C2)CC1 (stereo not drawn)	0.61	i
NC(=O)COC(=O)c1sc2ccccc2c1Cl	0.01	i
COC(=O)C1=CN(CCOC23CC4CC(CC(C4)C2)C3)C=C(C(=O)OC)C1c1ccsc1	-7.43	-7.43*
CC1Cc2ccccc2N1C(=S)NC(=O)c1ccc(Cl)cc1Cl (stereo not drawn)	21.1*	i
CCN(CC)S(=O)(=O)c1cc(NC(=O)COc2ccc(C#N)cc2OC)ccc1C	.	i
Cc1c(C)n(CCN(C)C)c2ccc(C(=O)OCCN(C)C)cc12	2.14	i
COc1ccc(/C=N/Nc2nc(N3CCCC3)nc(N3CCCC3)n2)cc1O	-6.32	-6.32*
CCOC(=O)C1CCCN(CCc2ccccc2)C1 (stereo not drawn)	1.38	i
O=C(Nc1ccc(OC(F)F)cc1)c1cc[n+]([O-])cc1	1.34	i
SMILES	KCNQ2 enhance	KCNQ2 inh
COc1ccccc1C1CC(c2cccs2)=Nc2ccccc2S1 (stereo not drawn)	.	i
O=C(CN1CCc2ccccc2C1)Nc1ccc(F)cc1F	.	i
CN1CCN(NC(=O)c2cc(Br)ccc2Cl)CC1	.	i
COc1ccc(-c2csc(NC(=S)NC(=O)c3cccs3)n2)cc1OC	3.18	i
COCCn1c(SC(C)C(=O)Nc2ccc(Cl)cn2)nnc1-c1ccncc1 (stereo not drawn)	1.13	i
COc1ccc(CN(C)CC(O)COc2ccc(C(=O)c3ccccc3)cc2)c(OC)c1OC (stereo not drawn)	.	i
CC(C)c1ccc(NC(=S)NC2CCCCCC2)cc1	.	i
O=c1c(-c2ccccc2)c(-c2ccccc2)oc2cc(O)cc(O)c12	-5.81	-5.81*
COc1ccccc1/C=C/C=N/NC(=O)c1cc(-c2ccc(C)o2)[nH]n1	.	i
CC(Oc1ccc(Cl)cc1Cl)C(=O)NCCCCc1ccccc1 (stereo not drawn)	.	i
COC(=O)c1ccccc1NC(=O)c1ccc(COc2cccc3ccccc23)o1	-6.46	-6.46*
COc1ccc(C(=O)COc2ncnc3cc(Cl)ccc23)cc1	.	i
CC(=O)OCC(=O)NCC(=O)c1c[nH]c2ccccc12	0.28	i
Cc1ccc(C(O)(CCN2CCCCC2)c2ccccc2)cc1 (stereo not drawn)	.	i
Cc1ccc(N(Cc2ccccc2)C(=O)c2ccc(Cl)c(S(=O)(=O)N3CCOCC3)c2)cc1	.	i
CCCC(C(=O)NC1CCCC1)N(CC1CCCO1)C(=O)CNS(=O)(=O)c1ccc(F)cc1 (stereo not drawn)	0.25	i
O=C(CSc1nnc(Cc2cccs2)n1C1CCCCC1)N1CCCc2ccccc21	-6.45	-6.45*
C#CCNc1nc(C)nc2c1nnn2Cc1ccccc1F	.	i
Cc1nc(CSc2ccc(Cl)cc2)cc(NCc2ccccc2)n1	-5.69	-5.69*
O=C(CNS(=O)(=O)c1ccc(Br)s1)NCc1ccc(F)cc1	-5.88	-5.88*
S=C(NCCc1ccccc1)Nc1nccs1	.	i
Cc1ccc(N(CC2CO2)S(=O)(=O)c2ccc(C)cc2)cc1 (stereo not drawn)	.	i
CCn1nc(C)c(CN2CCC(Oc3ccc(C(=O)N4CCCC4)cc3)CC2)c1C	.	i
COc1cccc(N(CC(=O)NCc2ccco2)C(=O)CCC(=O)Nc2nccs2)c1	0.38	i

Screening data: PubChem BioAssay, Johns Hopkins Ion Channel Center
